Assay results: PubChem BioAssay (NCI)
Compounds without any hit were thinned out: in the full panel of roughly 79,000, 15% have a hit. Cut-off read from the data, not from the text of the source: active = growth inhibition above about 70%; inactive = the rest.

Experiments:
[1] = NCI Yeast Anticancer Drug Screen. Data for the rad50 strain (AID 155);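 note: 0% = growth of vehicle-only cultures of the same strain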; details: S. cerevisiae rad50 strain growth inhibition; at 50.0 µM; stronger effect = higher value
Summary of the method: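 Relative growth inhibition (compound vs vehicle) was measured in yeast with a defined repair-gene alteration.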

[2] = NCI Yeast Anticancer Drug Screen. Data for the mec2-1 strain (AID 157); details: S. cerevisiae mec2-1 strain, at 50.0 µM, stronger effect = higher value
Summary of the method: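 Compounds were applied to mec2-1 yeast cells. Their growth was then compared with that of vehicle-treated cultures to give growth inhibition.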

[3] = NCI Yeast Anticancer Drug Screen. Data for the sgs1 mgt1 strain (AID 161);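 note: 0% = growth of cultures given vehicle only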; details: S. cerevisiae sgs1 mgt1 strain, at 50.0 µM, stronger effect = higher value
Summary of the method: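 Compounds are added to genetically altered yeast, and growth is compared with cultures given vehicle alone to give percent inhibition.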

[4] = NCI Yeast Anticancer Drug Screen. Data for the bub3 strain (AID 167); details: S. cerevisiae bub3 mutant strain, at 50.0 µM, stronger effect = higher value
Summary of the method: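 Screening used yeast with an engineered genetic alteration affecting cell cycle control. Compound-exposed cultures were compared with vehicle cultures, and reduced growth was taken as inhibition.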

[5] = NCI Yeast Anticancer Drug Screen. Data for the mlh1 rad18 strain (AID 175); details: S. cerevisiae mlh1 rad18 strain growth inhibition; at 50.0 µM; stronger effect = higher value
Summary of the method: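 A repair-deficient yeast strain is exposed to test compound, and growth is scored relative to vehicle-treated controls.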

[6] = NCI Yeast Anticancer Drug Screen. Data for the cln2 rad14 strain (AID 165);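 note: 0% = growth equal to vehicle treated cultures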; details: S. cerevisiae cln2 rad14 strain, at 50.0 µM, stronger effect = higher value
Summary of the method: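 Strain: cln2 rad14 yeast, altered in cell cycle control and DNA damage repair. Read-out: growth inhibition vs vehicle.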

Measured: growth inhibition

COC(=O)N(c1ccccc1)c1ccccn1
inactive: [1] -16.6% | [2] -9.95% | [3] -10.2% | [4] 4.3% | [5] -22.6%

CNc1ccccc1C(=O)N/N=C/C1CCCCC1
inactive: [1] 0.6% | [2] -2.65% | [3] 16.6% | [4] 9.85% | [5] 8.35%

CC(=O)NC1c2ccccc2Oc2c(C)cccc21 (stereo not given)
inactive: [1] -8.8% | [2] 0.85% | [3] 1.7% | [4] 2.75% | [5] 2.6%

CCO/C=C1/N=C(c2cccc3ccccc23)OC1=O
inactive: [1] 3.15% | [2] -1.5% | [3] 5.7% | [4] -1.85% | [5] 5.55%

CCC1(C)OCC(CCCCO)O1 (stereo not given)
inactive: [1] -16.2% | [2] -14.9% | [3] -9.4% | [4] -11.4% | [5] 14.3%

COC(=O)c1ccc(C(=O)OC)c2nn3c(N)nnc3nc12
inactive: [1] 8.85% | [2] 15% | [3] 7.55% | [4] 9.15% | [5] 2.9%

O=C(Nc1ccccc1F)Oc1ccc(Cl)cc1Cl
inactive: [1] 26.8% | [2] 14.7% | [3] 20.5% | [4] 19.4% | [5] 13.2%

CN(CC1NCCCC1O)C12CC3CC(CC(C3)C1)C2 (stereo not given)
inactive: [1] 0.5% | [2] -6.65% | [3] 12.4% | [4] 7% | [5] -4.35%

O=C(Cc1ccccc1CCO)NCCc1ccccc1
inactive: [1] 5.35% | [2] 1.55% | [3] -32.9% | [4] -21.8% | [5] -14.9%

Cc1cc([N+](=O)[O-])c2ncccc2c1
inactive: [1] -12.3% | [2] -7.7% | [3] -2.7% | [4] -15.7% | [5] -6.95%

O/N=C1/C(=C/c2ccc(Br)cc2)CCCC1C(NO)c1ccc(Br)cc1 (stereo not given)
inactive: [1] 0.9% | [2] -9.8% | [3] -27.4% | [4] 0.45% | [5] -12.9%

CSc1ccc(NC(=O)Nc2cc(C)c(C)cc2C)cc1
inactive: [1] 16.6% | [2] 2.1% | [3] 6.75% | [4] 14.5% | [5] 2.85%

C=C1CC2C(=O)N(c3ccccc3)C(=O)C2CC1n1[nH]c(=O)n(Cc2ccccc2)c1=O (stereo not given)
inactive: [1] 3.8% | [2] 3.1% | [3] 9.65% | [4] 15.7% | [5] -5.7%

CSc1cc(=O)[nH]c(=O)[nH]1
inactive: [1] 16.9% | [2] 3.1% | [3] 4.2% | [4] 3.8% | [5] 10.8%

O=[N+]([O-])c1ccc2nc(-c3ccccc3[N+](=O)[O-])[nH]c2c1
inactive: [1] 0.2% | [2] 0.85% | [3] 2.5% | [4] -7.35% | [5] -5.15%

Nc1ccc(C(=O)O)c([N+](=O)[O-])c1
inactive: [1] 0.7% | [2] -2.45% | [3] -0.5% | [4] -11.7% | [5] -2.1%

NC1=NN(c2ccccc2)C(=O)C1/C(=N\NC(=O)c1cc2ccccc2cc1O)C(=O)Nc1ccc(Cl)c(Cl)c1 (stereo not given)
inactive: [1] 28.7% | [2] 10% | [3] -17.2% | [4] 6.95% | [5] 21.1%

CCOC(=O)C1=C(C)OC(=O)CC1C (stereo not given)
inactive: [1] 33.2% | [2] -15.8% | [6] 9.05% | [4] -23.6% | [5] 14%

Nc1cc(N)[nH]c(=S)n1
inactive: [1] 16.8% | [2] 10.2% | [6] -10.9% | [4] -3.95% | [5] -2.35%

CSC(=O)Oc1ccc([N+](=O)[O-])cc1
inactive: [1] 6.25% | [2] 1.55% | [6] -38.3% | [4] 12.5% | [5] -2.9%

COc1ccccc1Br
inactive: [1] -3.55% | [2] 0.85% | [6] -15.3% | [4] -32.1% | [5] -4%

COc1cc(OC)c(NC(=O)ON2C(=O)c3ccccc3C2=O)cc1Cl
inactive: [1] 8.2% | [2] -1.75% | [6] 11.8% | [4] 0.5% | [5] 24.6%

O=C(Nc1ccc(S(=O)(=O)NC2CCCCC2)cc1)OC1CCCCCC1
inactive: [1] 2.6% | [2] -1.25% | [6] 4.35% | [4] -1.95% | [5] -0.85%

C[n+]1ccc(Nc2ccc(NC(=O)c3ccc(N)cc3)cc2)cc1
inactive: [1] 12.9% | [2] 20.4% | [6] -5.05% | [4] 6.25% | [5] 17.4%
